Data: PubChem BioAssay (EPA / NIEHS)
Active and inactive are the calls of the source. Rule for the calls: active = hit-call score of the fitted dose curve at least 0.9, where 1 is the maximum; inactive = score below 0.9.

How the values were obtained:
Settings in all cases: mRNA level, 48 h; actives raise or lower the signal
[1] = read-out: Tumor necrosis factor receptor superfamily member 6 (Homo sapiens) (UniProt P25445); assay: LTEA_HepaRG_FAS: Life Technologies and Expression Analysis (LTEA) Assay for Fas cell surface death receptor (FAS) using HepaRG (AID 2283447)
Method in brief: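 Differentiated HepaRG cells in serum-free induction medium were exposed 48 h to 8 half-log concentrations up to 100 uM in 0.5% DMSO, in duplicate. FAS mRNA was measured by qRT-PCR normalised to ACTB, GAPDH and POLR2A; bidirectional fit versus DMSO.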

[2] = read-out: Fatty acid synthase (Homo sapiens) (UniProt P49327); assay: LTEA_HepaRG_FASN: Life Technologies and Expression Analysis (LTEA) Assay for Fatty Acid Synthase (FASN) using HepaRG (AID 2283448);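 for AC50: differentiated human HepaRG liver cells in serum-free induction medium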
Method in brief: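 Cells were plated, cultured 48 h, switched to serum-free induction medium, then dosed in duplicate (max 100 uM, half-log dilutions, 0.5% DMSO) for 48 h. RNA was then isolated and FASN quantified by qRT-PCR.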

[3] = read-out: Cyclin Dependent Kinase Inhibitor 1A (CDKN1A), CDKN1A (gene 1026); assay: LTEA_HepaRG_CDKN1A: Life Technologies and Expression Analysis (LTEA) Assay for Cyclin Dependent Kinase Inhibitor 1A (CDKN1A) using HepaRG (AID 2283450)
Method in brief: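 Read-out is CDKN1A mRNA by TaqMan qRT-PCR, normalized to three housekeeping genes and fitted in both directions against the DMSO baseline. Human HepaRG cells were treated 48 h with test chemicals up to 100 uM in half-log steps, 0.5% DMSO.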

[4] = read-out: Cyclin D1 (CCND1), CCND1 (gene 595); assay: LTEA_HepaRG_CCND1: Life Technologies and Expression Analysis (LTEA) Assay for Cyclin D1 (CCND1) using HepaRG (AID 2283451);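 for AC50: differentiated human HepaRG liver cells in serum-free induction medium; TaqMan qRT-PCR transcript level normalised to ACTB GAPDH and POLR2A housekeeping genes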
Method in brief: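 HepaRG plated 48 h, medium switched to serum-free induction medium, chemicals added in duplicate (top 100 uM, half-log steps, 0.5% DMSO) for 48 h, cells lysed, RNA measured by TaqMan qRT-PCR.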

[5] = read-out: flavin-containing dimethylaniline monooxygenases 3 (FMO3), FMO3 (gene 2328); assay: LTEA_HepaRG_FMO3: Life Technologies and Expression Analysis (LTEA) Assay for flavin-containing dimethylaniline monooxygenases 3 (FMO3) using HepaRG (AID 2283453);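 for AC50: differentiated human HepaRG liver cells in serum-free induction medium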
Method in brief: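 FMO3 transcript quantified by TaqMan qRT-PCR against three housekeeping genes after 48 h chemical exposure of HepaRG cells. Eight-point half-log series, top 100 uM, 0.5% DMSO vehicle; phenobarbital 1mM induction control; up- or down-regulation fitted.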

[6] = read-out: CFLAR gene, CFLAR (gene 8837); assay: LTEA_HepaRG_CFLAR: Life Technologies and Expression Analysis (LTEA) Assay for CFLAR gene using HepaRG (AID 2283455)
Method in brief: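 qRT-PCR read-out (Fluidigm/TaqMan) of CFLAR mRNA, normalized to three housekeeping genes, in differentiated human HepaRG cells after 48 h chemical exposure; 8-point half-log series from 100 uM in 0.5% DMSO; bidirectional curve fitting versus DMSO.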

[7] = read-out: Forkhead box O1 (FOXO1), FOXO1 (gene 2308); assay: LTEA_HepaRG_FOXO1: Life Technologies and Expression Analysis (LTEA) Assay for Forkhead box O1 (FOXO1) using HepaRG (AID 2283456)
Method in brief: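 HepaRG, 48 h exposure, 8-pt half-log series from 100 uM in 0.5% DMSO, duplicates; Fluidigm qRT-PCR mRNA, housekeeping-normalised; bidirectional fit vs DMSO baseline.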

[8] = read-out: growth arrest and DNA damage 45 (GADD45A), GADD45A (gene 1647); assay: LTEA_HepaRG_GADD45A: Life Technologies and Expression Analysis (LTEA) Assay for growth arrest and DNA damage 45 (GADD45A) using HepaRG (AID 2283458)
Method in brief: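 Transcript induction or loss, quantified by TaqMan qRT-PCR against three housekeeping genes, is the read-out. HepaRG cells received chemicals for 48 h across eight half-log concentrations from 100 uM in 0.5% DMSO; gain and loss fitted relative to DMSO.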

[9] = read-out: Forkhead box O3 (FOXO3), FOXO3 (gene 2309); assay: LTEA_HepaRG_FOXO3: Life Technologies and Expression Analysis (LTEA) Assay for Forkhead box O3 (FOXO3) using HepaRG (AID 2283459)
Method in brief: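 qRT-PCR readout of FOXO3 transcript, normalized to three housekeeping genes (ACTB, GAPDH, POLR2A); gain or loss fitted against 0.5% DMSO vehicle. HepaRG cells, 48 h chemical exposure, 8-point half-log series, top 100 uM.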

[10] = read-out: ABC Transporter (ABCB1), ABCB1 (gene 5243); assay: LTEA_HepaRG_ABCB1: Life Technologies and Expression Analysis (LTEA) Assay for ABC Transporter (ABCB1) using HepaRG (AID 2283460)
Method in brief: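 HepaRG, 48 h exposure, 8-pt half-log series from 100 uM, 0.5% DMSO vehicle, duplicates. Readout: ABCB1 transcript by Fluidigm TaqMan qRT-PCR, housekeeping-normalized; bidirectional curve fit vs DMSO baseline.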

[11] = read-out: growth arrest and DNA damage 45 (GADD45B), GADD45B (gene 4616); assay: LTEA_HepaRG_GADD45B: Life Technologies and Expression Analysis (LTEA) Assay for growth arrest and DNA damage 45 (GADD45B) using HepaRG (AID 2283461)
Method in brief: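 HepaRG, ~100,000 cells/well, 48 h plating; serum-free induction medium; cpd 100 uM top, half-log x8, 0.5% DMSO, duplicate, 48 h; lysis in RLT, RNA isolation, qRT-PCR; norm ACTB/GAPDH/POLR2A; bidirectional fit vs DMSO.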

[12] = read-out: ABC Transporter (ABCC3), ABCC3 (gene 8714); assay: LTEA_HepaRG_ABCC3: Life Technologies and Expression Analysis (LTEA) Assay for ABC Transporter (ABCC3) using HepaRG (AID 2283462)
Method in brief: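 Human HepaRG, 48 h dosing, 8-pt half-log series from 100 uM, 0.5% DMSO vehicle, duplicates. ABCC3 mRNA by TaqMan qRT-PCR, housekeeping-normalized; bidirectional curve fit vs DMSO.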

[13] = read-out: ABC Transporter (ABCB11), ABCB11 (gene 8647); assay: LTEA_HepaRG_ABCB11: Life Technologies and Expression Analysis (LTEA) Assay for ABC Transporter (ABCB11) using HepaRG (AID 2283463)
Method in brief: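 HepaRG, 48 h exposure, 8-pt half-log CRC top 100 uM, 0.5% DMSO vehicle, duplicates. Readout: TaqMan qRT-PCR of ABCB11 mRNA, housekeeping-normalized (ACTB/GAPDH/POLR2A). Bidirectional fit vs DMSO baseline.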

[14] = read-out: ABC Transporter (ABCC2), ABCC2 (gene 1244); assay: LTEA_HepaRG_ABCC2: Life Technologies and Expression Analysis (LTEA) Assay for ABC Transporter (ABCC2) using HepaRG (AID 2283464)
Method in brief: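 HepaRG, 48 h post-plating; serum-free induction medium; cpd 8-pt, 100 uM top, half-log, 0.5% DMSO, duplicate, 48 h. Readout: ABCC2 mRNA by qRT-PCR, norm. ACTB/GAPDH/POLR2A. Bidirectional fit vs DMSO baseline.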

[15] = read-out: Broad substrate specificity ATP-binding cassette transporter ABCG2 (Homo sapiens) (UniProt Q9UNQ0); assay: LTEA_HepaRG_ABCG2: Life Technologies and Expression Analysis (LTEA) Assay for ABC Transporter (ABCG2) using HepaRG (AID 2283465)
Method in brief: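 HepaRG, 48 h exposure, 8-pt half-log series from 100 uM, 0.5% DMSO vehicle, duplicates. Readout: ABCG2 transcript by qRT-PCR (Fluidigm array), housekeeping-normalized; bidirectional curve fit relative to DMSO baseline.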

[16] = read-out: ATP-citrate lyase (ACLY), ACLY (gene 47); assay: LTEA_HepaRG_ACLY: Life Technologies and Expression Analysis (LTEA) Assay for ATP-citrate lyase (ACLY) using HepaRG (AID 2283466)
Method in brief: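 qRT-PCR readout of ACLY transcript after 48 h chemical treatment of HepaRG cells; expression normalized to three housekeeping genes. Eight-point half-log series, highest 100 uM, 0.5% DMSO vehicle. Gain or loss fitted against DMSO baseline.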

[17] = read-out: Peroxisomal acyl-coenzyme A oxidase 1 (ACOX1) gene, ACOX1 (gene 51); assay: LTEA_HepaRG_ACOX1: Life Technologies and Expression Analysis (LTEA) Assay for Peroxisomal acyl-coenzyme A oxidase 1 (ACOX1) gene using HepaRG (AID 2283467)
Method in brief: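 HepaRG, 48 h chemical exposure, 8-pt half-log series from 100 uM top, 0.5% DMSO vehicle, duplicates. Readout: ACOX1 mRNA by Fluidigm qRT-PCR, housekeeping-normalized; bidirectional fit vs DMSO baseline.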

[18] = read-out: Cyclin D2 (CCND2), CCND2 (gene 894); assay: LTEA_HepaRG_CCND2: Life Technologies and Expression Analysis (LTEA) Assay for Cyclin D2 (CCND2) using HepaRG (AID 2283449);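 note: CCND2 transcript measured by TaqMan qRT-PCR and normalised to three housekeeping genes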
Method in brief: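 HepaRG, 48 h dosing, 8-pt half-log curve from 100 uM, 0.5% DMSO; duplicate wells. Readout: CCND2 transcript by microfluidic qRT-PCR, housekeeping-normalised; bidirectional fit vs DMSO baseline.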

Measured: AC50

Sequence of Fatty acid synthase (Homo sapiens) (P49327 whole entry, looked up): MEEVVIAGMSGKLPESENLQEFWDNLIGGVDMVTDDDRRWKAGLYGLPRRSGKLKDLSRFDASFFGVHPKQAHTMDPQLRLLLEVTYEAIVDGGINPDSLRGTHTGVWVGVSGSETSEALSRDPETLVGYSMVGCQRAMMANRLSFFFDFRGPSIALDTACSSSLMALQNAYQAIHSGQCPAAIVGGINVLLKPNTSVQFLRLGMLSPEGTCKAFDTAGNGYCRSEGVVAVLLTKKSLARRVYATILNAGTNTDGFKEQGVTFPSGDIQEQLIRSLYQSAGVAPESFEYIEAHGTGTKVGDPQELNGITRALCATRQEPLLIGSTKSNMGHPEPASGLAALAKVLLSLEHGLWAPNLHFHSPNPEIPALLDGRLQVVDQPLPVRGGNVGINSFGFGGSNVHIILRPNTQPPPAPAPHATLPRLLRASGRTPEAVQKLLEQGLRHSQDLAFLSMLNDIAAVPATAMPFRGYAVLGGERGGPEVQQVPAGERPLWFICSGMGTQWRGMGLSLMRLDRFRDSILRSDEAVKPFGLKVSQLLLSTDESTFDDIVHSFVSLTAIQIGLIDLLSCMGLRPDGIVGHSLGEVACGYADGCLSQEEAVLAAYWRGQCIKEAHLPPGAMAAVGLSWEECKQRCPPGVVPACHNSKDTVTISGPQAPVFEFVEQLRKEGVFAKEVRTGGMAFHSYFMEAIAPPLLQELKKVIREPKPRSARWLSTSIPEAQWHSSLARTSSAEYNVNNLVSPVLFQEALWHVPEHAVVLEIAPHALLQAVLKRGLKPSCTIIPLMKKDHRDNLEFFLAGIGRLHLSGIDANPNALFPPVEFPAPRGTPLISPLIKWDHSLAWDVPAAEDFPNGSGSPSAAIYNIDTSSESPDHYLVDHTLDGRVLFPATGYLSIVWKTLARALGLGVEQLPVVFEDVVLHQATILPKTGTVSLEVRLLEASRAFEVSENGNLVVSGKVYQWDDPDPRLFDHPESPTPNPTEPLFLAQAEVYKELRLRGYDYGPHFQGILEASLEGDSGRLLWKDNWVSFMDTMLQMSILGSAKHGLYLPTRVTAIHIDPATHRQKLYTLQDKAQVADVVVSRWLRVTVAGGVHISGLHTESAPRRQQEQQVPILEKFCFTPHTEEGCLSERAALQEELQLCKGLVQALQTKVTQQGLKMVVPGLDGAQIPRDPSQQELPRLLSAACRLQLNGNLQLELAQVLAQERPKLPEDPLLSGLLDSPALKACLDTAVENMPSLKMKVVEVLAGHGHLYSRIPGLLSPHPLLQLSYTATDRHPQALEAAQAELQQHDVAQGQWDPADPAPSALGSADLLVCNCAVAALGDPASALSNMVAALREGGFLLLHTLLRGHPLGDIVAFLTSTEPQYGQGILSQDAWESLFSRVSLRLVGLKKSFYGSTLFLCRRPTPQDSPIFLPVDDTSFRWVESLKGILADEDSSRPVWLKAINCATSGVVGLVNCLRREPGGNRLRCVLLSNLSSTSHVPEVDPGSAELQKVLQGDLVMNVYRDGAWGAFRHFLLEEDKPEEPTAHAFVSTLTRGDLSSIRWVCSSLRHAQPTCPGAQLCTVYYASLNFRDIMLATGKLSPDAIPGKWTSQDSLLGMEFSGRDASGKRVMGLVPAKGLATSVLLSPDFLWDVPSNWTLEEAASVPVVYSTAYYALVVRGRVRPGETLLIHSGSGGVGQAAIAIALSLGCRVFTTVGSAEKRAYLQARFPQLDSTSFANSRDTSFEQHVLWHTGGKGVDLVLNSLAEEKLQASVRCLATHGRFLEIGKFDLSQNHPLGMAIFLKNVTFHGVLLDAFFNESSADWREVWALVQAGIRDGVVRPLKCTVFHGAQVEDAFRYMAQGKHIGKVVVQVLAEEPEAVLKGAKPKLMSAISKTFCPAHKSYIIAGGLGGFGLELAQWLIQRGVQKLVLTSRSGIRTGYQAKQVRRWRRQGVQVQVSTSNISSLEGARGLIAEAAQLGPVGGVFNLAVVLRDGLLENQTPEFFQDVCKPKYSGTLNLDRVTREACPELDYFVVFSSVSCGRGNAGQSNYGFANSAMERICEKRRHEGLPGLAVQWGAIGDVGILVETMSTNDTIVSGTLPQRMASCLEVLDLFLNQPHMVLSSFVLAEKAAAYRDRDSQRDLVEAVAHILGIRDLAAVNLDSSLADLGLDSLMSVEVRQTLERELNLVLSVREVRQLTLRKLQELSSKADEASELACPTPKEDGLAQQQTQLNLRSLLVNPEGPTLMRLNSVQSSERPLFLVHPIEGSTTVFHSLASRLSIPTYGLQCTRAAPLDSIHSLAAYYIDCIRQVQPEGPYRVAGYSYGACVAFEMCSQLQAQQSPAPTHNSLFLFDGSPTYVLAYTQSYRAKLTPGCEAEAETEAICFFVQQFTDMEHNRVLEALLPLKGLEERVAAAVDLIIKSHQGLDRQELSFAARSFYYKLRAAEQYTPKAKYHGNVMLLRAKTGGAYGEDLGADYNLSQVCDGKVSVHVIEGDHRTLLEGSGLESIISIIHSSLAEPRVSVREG
Sequence of Broad substrate specificity ATP-binding cassette transporter ABCG2 (Homo sapiens) (Q9UNQ0 whole entry, looked up): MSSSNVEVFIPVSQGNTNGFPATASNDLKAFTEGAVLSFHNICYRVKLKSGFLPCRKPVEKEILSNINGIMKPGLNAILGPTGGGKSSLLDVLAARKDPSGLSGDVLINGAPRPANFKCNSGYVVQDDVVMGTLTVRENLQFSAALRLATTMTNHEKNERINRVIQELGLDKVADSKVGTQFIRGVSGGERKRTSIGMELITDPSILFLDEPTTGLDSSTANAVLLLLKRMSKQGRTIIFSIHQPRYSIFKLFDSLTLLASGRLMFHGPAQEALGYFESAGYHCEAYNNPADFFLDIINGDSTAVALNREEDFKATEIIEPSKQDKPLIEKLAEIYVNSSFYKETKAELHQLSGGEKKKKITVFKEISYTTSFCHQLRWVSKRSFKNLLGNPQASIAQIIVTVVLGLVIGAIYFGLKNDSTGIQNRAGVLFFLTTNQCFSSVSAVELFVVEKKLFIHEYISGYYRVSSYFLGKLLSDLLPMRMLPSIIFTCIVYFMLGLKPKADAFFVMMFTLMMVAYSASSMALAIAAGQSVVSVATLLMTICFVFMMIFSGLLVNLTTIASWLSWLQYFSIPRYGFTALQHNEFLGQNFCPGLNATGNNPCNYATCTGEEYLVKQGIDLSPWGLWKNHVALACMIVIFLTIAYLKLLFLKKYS

CC(C)(C)CC(C)(C)c1ccc(O)cc1
active: [8] 81.5 µM
not listed: [18]
inactive: all other assays above

O=c1[nH]c(=O)[nH]c(=O)[nH]1
inactive: all assays above

CC(C)(OO)c1ccccc1
inactive: all assays above

O=[N+]([O-])c1ccc(O)c([N+](=O)[O-])c1
active: [2] 13.1 µM | [3] 12.4 µM | [4] 12.6 µM | [5] 15.3 µM | [6] 13.2 µM | [8] 11.5 µM | [9] 28.8 µM | [10] 13.6 µM | [11] 50 µM | [12] 12.4 µM | [13] 12.4 µM | [14] 13.3 µM | [15] 12.4 µM | [16] 4.2 µM | [17] 13.3 µM
inactive: [1] | [18] | [7]
